In all, about 35,000 sequences were measured (“fluorescence intensity (a.u.)”: median about 10,000, highest 2% from about 52,000 on). The sample holds the highest values, similar sequences and a random draw of the others, so the mix is not that of the screen.
Target: T1, OsWOX13 (Oryza sativa, UniProt Q5QMM3 1-267)
T1 sequence: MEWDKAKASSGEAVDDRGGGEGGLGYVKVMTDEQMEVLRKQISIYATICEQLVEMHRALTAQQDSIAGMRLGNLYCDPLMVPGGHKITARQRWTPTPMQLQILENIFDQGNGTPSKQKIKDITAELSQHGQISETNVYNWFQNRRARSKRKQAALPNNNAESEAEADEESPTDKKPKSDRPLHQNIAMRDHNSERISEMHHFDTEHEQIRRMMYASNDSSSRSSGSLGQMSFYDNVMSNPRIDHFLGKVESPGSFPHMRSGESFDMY
Test: protein-binding microarray (RPBM); PBS, 2% BSA, 51.3 ng/ul salmon testes DNA, 50 uM zinc acetate, 200 nM TF, 25 C, 1 h; high values mean tight binding
Details: protein: recombinant; tags: N-terminal polyhistidine and DsRed monomer fusion (pET32a); label: CyDye5-dUTP incorporated in the synthesized complementary strand; 3' TTTTT single-stranded linker to array surface; dsDNA, one strand shown
Procedure, shortened: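 Transcription factors were each fused at the N-terminus to a polyhistidine tag plus DsRed and expressed in E. coli BL21-CodonPlus before Ni–NTA purification. Binding to a double-stranded custom Agilent array was carried out with 200 nM protein at 25 °C for 1 h in PBS, 2% BSA, salmon testes DNA and 50 µM zinc acetate. The binding signal is per-feature fluorescence intensity, in arbitrary units, on an Axon 4000B scanner.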

Row | Sequence | binding signal
1 | TCTAAACTGATAATTGCAAATTGTAATTGATAGCATTGAGCGGAGTCACCTAGTGCAG | 63700 fluorescence intensity (a.u.)
2 | GCAGCCTAGATTGACAATAGATGAATTGGAGCTAGTAGTGCGGAGTCACCTAGTGCAG | 35400 fluorescence intensity (a.u.)
3 | ATTAGCGCATGATTAATTGATTATTAACTATTTTAAACTTCGGAGTCACCTAGTGCAG | 27400 fluorescence intensity (a.u.)
4 | TCTAGCTATTAATTTGCTCTCATTTATAACTTAGCCGCTACGGAGTCACCTAGTGCAG | 6390 fluorescence intensity (a.u.)
5 | AAACCTAATTAATCATGCGCAAATGGCTTTCTTGTTTTGCCGGAGTCACCTAGTGCAG | 22900 fluorescence intensity (a.u.)
6 | TAAACTTAATTTTAAAATCATAATTCAGAAATGTGGTGAACGGAGTCACCTAGTGCAG | 30500 fluorescence intensity (a.u.)
7 | ATTTATGTAATTATCATTTATTTTATTGTAAATTTATTTACGGAGTCACCTAGTGCAG | 16300 fluorescence intensity (a.u.)
8 | TTTTCCATCACATTAACCTGTCATACACACAAAACTTTTCCGGAGTCACCTAGTGCAG | 4820 fluorescence intensity (a.u.)
9 | TAGAAGTTTGATTGAAATTGAAACGATATGATGGAAAAGTCGGAGTCACCTAGTGCAG | 44500 fluorescence intensity (a.u.)
10 | CATTTGCTGGATGTGCTCCTTACTTAATATTTATGCATGGCGGAGTCACCTAGTGCAG | 52600 fluorescence intensity (a.u.)
11 | TTTGATTGAGATTGATAATAACCTGCTGTAACTTAGCGAACGGAGTCACCTAGTGCAG | 61100 fluorescence intensity (a.u.)
12 | ATGTATATTAATTACTAGCCAAATGGTTAGCATGATTACTCGGAGTCACCTAGTGCAG | 10900 fluorescence intensity (a.u.)
13 | AGAATGGTGATTAACTATTGGTGTTAATTAATTTGCTGCACGGAGTCACCTAGTGCAG | 31000 fluorescence intensity (a.u.)
14 | TGTAACTATTATATAAATTGGCTATTAAGTTTGACTATAGCGGAGTCACCTAGTGCAG | 17800 fluorescence intensity (a.u.)
15 | TTTTGCTTGATTGGTGGTCTGATGTATTTGATGAGTGCGACGGAGTCACCTAGTGCAG | 31300 fluorescence intensity (a.u.)
16 | AATTAATAAAATAAATCTATTACAGTTAACTAAAGGTATTCGGAGTCACCTAGTGCAG | 5780 fluorescence intensity (a.u.)
17 | GATCTGATTGAGACATATCTGAAAATAATTTGCACGCAGACGGAGTCACCTAGTGCAG | 30600 fluorescence intensity (a.u.)
18 | ACTGTGACACATGATGAACTGTTTATTTTGCATGATCTATCGGAGTCACCTAGTGCAG | 5480 fluorescence intensity (a.u.)
19 | AAAATTACAGTCTTATTTAACTAAAATTACATATGTAAATCGGAGTCACCTAGTGCAG | 5170 fluorescence intensity (a.u.)
20 | ACATATATAAGTTGATTGATTTGTTATTATAGACGACGAGCGGAGTCACCTAGTGCAG | 55400 fluorescence intensity (a.u.)
21 | CTTTGTCTTTGTTTCTTGTTGATTGCAGGATCAAATCAACCGGAGTCACCTAGTGCAG | 5330 fluorescence intensity (a.u.)

Row | Sequence | binding signal
22 | TATTAAACGAATTATCACAAAATTATAGATTTATCATGTTCGGAGTCACCTAGTGCAG | 3760 fluorescence intensity (a.u.)
23 | GAAATAAATTTTGGATTGGCTATGTTAATATGATATGACCCGGAGTCACCTAGTGCAG | 25900 fluorescence intensity (a.u.)
24 | TCTTGATTGGTTGTTTTGGTTTGTTTCTTATTTATGTTTGCGGAGTCACCTAGTGCAG | 54100 fluorescence intensity (a.u.)
25 | CATTCATATTGATGTTAATAAATTAATATAGATATATATGCGGAGTCACCTAGTGCAG | 3590 fluorescence intensity (a.u.)
26 | AAGACGGTAATAGACTGTGCGAGTTGAACATGCAACTCTACGGAGTCACCTAGTGCAG | 7360 fluorescence intensity (a.u.)
27 | GCACTGATTGAATTGAACTGTATAGAACAAAATGAAATTTCGGAGTCACCTAGTGCAG | 19600 fluorescence intensity (a.u.)
28 | TTTTATAATTCGATGACAAATTGAGAGACCTTGGGTGTACCGGAGTCACCTAGTGCAG | 13200 fluorescence intensity (a.u.)
29 | AGAAATATTCAATCAAGCTACTGCGCACATATATCTTTATCGGAGTCACCTAGTGCAG | 9630 fluorescence intensity (a.u.)
30 | CAAATATATTATAAAATTGCATTTAATAAAACTTATTTGGCGGAGTCACCTAGTGCAG | 3450 fluorescence intensity (a.u.)
31 | ATCAATTCAAATTTAAATTTTGATGAAACTCTTCGAAATCCGGAGTCACCTAGTGCAG | 14400 fluorescence intensity (a.u.)
32 | TATTAATTGATGCGATTTAAATTATCTTTGGTCTTGATGTCGGAGTCACCTAGTGCAG | 50000 fluorescence intensity (a.u.)
33 | AATCCATGATTATCACATATTTACTGTAGAACTACATTGTCGGAGTCACCTAGTGCAG | 11200 fluorescence intensity (a.u.)
34 | CAATATTCTTTGACAGCTTCGATTGACATCTCACCTTATGCGGAGTCACCTAGTGCAG | 9220 fluorescence intensity (a.u.)
35 | CTTATAATTGATTTATAGTCTGTCATTGTATCTGCTCTTACGGAGTCACCTAGTGCAG | 65100 fluorescence intensity (a.u.)
36 | CCCACAATTAATTGGGCCTAATGGATCGGTGCCCTTGTGGCGGAGTCACCTAGTGCAG | 53600 fluorescence intensity (a.u.)
37 | ATACATTGATTAATCAGCCAGCCAGCCAGCCAGCCACTGACGGAGTCACCTAGTGCAG | 28700 fluorescence intensity (a.u.)
38 | AACAATTTGATCAAGAGTTGACCGAGATAATCCCACTTGCCGGAGTCACCTAGTGCAG | 4370 fluorescence intensity (a.u.)
39 | TCGCTATAATTGACAGCGACCCTACCTTGGGCCACCGGACCGGAGTCACCTAGTGCAG | 57100 fluorescence intensity (a.u.)
40 | TTCGTTCATCATCAATCAAAACATGGGACTATAAGGATTTCGGAGTCACCTAGTGCAG | 7300 fluorescence intensity (a.u.)
41 | AAAATTTAATTGATTATATGCTAATAACTTTCTTGTTTTGCGGAGTCACCTAGTGCAG | 51600 fluorescence intensity (a.u.)
42 | TTTGATTTGGGAAAGATAATATATCTTGCTACTTTGTCTTCGGAGTCACCTAGTGCAG | 18200 fluorescence intensity (a.u.)

From PMC7819943, “Rice protein-binding microarrays: a tool to detect cis-acting elements near promoter regions in rice”
